# Source: the supplement of paper PMC4466140
# Biological target: AgAbp1
# Test: SPOT peptide array binding signal intensity (averaged, normalized) (arbitrary units (background-subtracted, floor 0; scale differs between SH3 domains)); higher = stronger binding of the SH3 domain to the peptide
# Procedure, shortened: (§1)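 E. coli BL21(DE3) was used to express GST-fused SH3 domains from four yeast species, which were then purified on glutathione Sepharose. These were incubated at 10 μg/ml in TBS-based blocking buffer overnight at 4°C on cellulose membranes carrying synthetic 15-mer peptides, in which cysteines were replaced by serines. Binding signal is the replicate average of normalized, background-subtracted spot intensity, in arbitrary units that differ between domains.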
row,Binder,SPOT peptide array binding signal intensity
1,PELAPKREAPKPPAN,0.5

# Biological target: AgBbc1
# Test: as above
# Procedure, shortened: as §1
row,Binder,SPOT peptide array binding signal intensity
1,PELAPKREAPKPPAN,≤ 0

# Biological target: AgBem1-D1
# Test: as above
# Procedure, shortened: as §1
row,Binder,SPOT peptide array binding signal intensity
1,PELAPKREAPKPPAN,7.5

# Biological target: AgBzz1-D1
# Test: as above
# Procedure, shortened: as §1
row,Binder,SPOT peptide array binding signal intensity
1,PELAPKREAPKPPAN,34.5

# Biological target: AgBzz1-D2
# Test: as above
# Procedure, shortened: as §1
row,Binder,SPOT peptide array binding signal intensity
1,PELAPKREAPKPPAN,12

# Biological target: AgCyk3
# Test: as above
# Procedure, shortened: as §1
row,Binder,SPOT peptide array binding signal intensity
1,PELAPKREAPKPPAN,≤ 0

# Biological target: AgFus1
# Test: as above
# Procedure, shortened: as §1
row,Binder,SPOT peptide array binding signal intensity
1,PELAPKREAPKPPAN,0.5

# Biological target: AgHof1
# Test: as above
# Procedure, shortened: as §1
row,Binder,SPOT peptide array binding signal intensity
1,PELAPKREAPKPPAN,2.5

# Biological target: AgHse1
# Test: as above
# Procedure, shortened: as §1
row,Binder,SPOT peptide array binding signal intensity
1,PELAPKREAPKPPAN,≤ 0

# Biological target: AgLsb1
# Test: as above
# Procedure, shortened: as §1
row,Binder,SPOT peptide array binding signal intensity
1,PELAPKREAPKPPAN,≤ 0

# Biological target: AgLsb4
# Test: as above
# Procedure, shortened: as §1
row,Binder,SPOT peptide array binding signal intensity
1,PELAPKREAPKPPAN,≤ 0

# Biological target: AgMyo5
# Test: as above
# Procedure, shortened: as §1
row,Binder,SPOT peptide array binding signal intensity
1,PELAPKREAPKPPAN,560

# Biological target: AgNbp2
# Test: as above
# Procedure, shortened: as §1
row,Binder,SPOT peptide array binding signal intensity
1,PELAPKREAPKPPAN,564

# Biological target: AgRvs167
# Test: as above
# Procedure, shortened: as §1
row,Binder,SPOT peptide array binding signal intensity
1,PELAPKREAPKPPAN,2.83

# Biological target: AgSho1
# Test: as above
# Procedure, shortened: as §1
row,Binder,SPOT peptide array binding signal intensity
1,PELAPKREAPKPPAN,≤ 0

# Biological target: AgSla1-D1-D2
# Test: as above
# Procedure, shortened: as §1
row,Binder,SPOT peptide array binding signal intensity
1,PELAPKREAPKPPAN,≤ 0

# Biological target: AgSla1-D3
# Test: as above
# Procedure, shortened: as §1
row,Binder,SPOT peptide array binding signal intensity
1,PELAPKREAPKPPAN,3

# Biological target: CaAbp1-D1
# Test: as above
# Procedure, shortened: as §1
row,Binder,SPOT peptide array binding signal intensity
1,PELAPKREAPKPPAN,≤ 0

# Biological target: CaAbp1-D2
# Test: as above
# Procedure, shortened: as §1
row,Binder,SPOT peptide array binding signal intensity
1,PELAPKREAPKPPAN,3.5

# Biological target: CaBbc1
# Test: as above
# Procedure, shortened: as §1
row,Binder,SPOT peptide array binding signal intensity
1,PELAPKREAPKPPAN,73.2

# Biological target: CaBem1-D1
# Test: as above
# Procedure, shortened: as §1
row,Binder,SPOT peptide array binding signal intensity
1,PELAPKREAPKPPAN,1

# Biological target: CaBzz1-D1
# Test: as above
# Procedure, shortened: as §1
row,Binder,SPOT peptide array binding signal intensity
1,PELAPKREAPKPPAN,652

# Biological target: CaBzz1-D2
# Test: as above
# Procedure, shortened: as §1
row,Binder,SPOT peptide array binding signal intensity
1,PELAPKREAPKPPAN,265

# Biological target: CaCyk3
# Test: as above
# Procedure, shortened: as §1
row,Binder,SPOT peptide array binding signal intensity
1,PELAPKREAPKPPAN,≤ 0

# Biological target: CaFus1
# Test: as above
# Procedure, shortened: as §1
row,Binder,SPOT peptide array binding signal intensity
1,PELAPKREAPKPPAN,14

# Biological target: CaHof1
# Test: as above
# Procedure, shortened: as §1
row,Binder,SPOT peptide array binding signal intensity
1,PELAPKREAPKPPAN,≤ 0

# Biological target: CaHse1
# Test: as above
# Procedure, shortened: as §1
row,Binder,SPOT peptide array binding signal intensity
1,PELAPKREAPKPPAN,0.5

# Biological target: CaLsb1
# Test: as above
# Procedure, shortened: as §1
row,Binder,SPOT peptide array binding signal intensity
1,PELAPKREAPKPPAN,≤ 0

# Biological target: CaLsb4
# Test: as above
# Procedure, shortened: as §1
row,Binder,SPOT peptide array binding signal intensity
1,PELAPKREAPKPPAN,≤ 0

# Biological target: CaMyo5
# Test: as above
# Procedure, shortened: as §1
row,Binder,SPOT peptide array binding signal intensity
1,PELAPKREAPKPPAN,1.5

# Biological target: CaNbp2
# Test: as above
# Procedure, shortened: as §1
row,Binder,SPOT peptide array binding signal intensity
1,PELAPKREAPKPPAN,1020

# Biological target: CaRvs167
# Test: as above
# Procedure, shortened: as §1
row,Binder,SPOT peptide array binding signal intensity
1,PELAPKREAPKPPAN,0.667

# Biological target: CaRvs167-3
# Test: as above
# Procedure, shortened: as §1
row,Binder,SPOT peptide array binding signal intensity
1,PELAPKREAPKPPAN,≤ 0

# Biological target: CaSho1
# Test: as above
# Procedure, shortened: as §1
row,Binder,SPOT peptide array binding signal intensity
1,PELAPKREAPKPPAN,≤ 0

# Biological target: CaSla1-D1-D2
# Test: as above
# Procedure, shortened: as §1
row,Binder,SPOT peptide array binding signal intensity
1,PELAPKREAPKPPAN,≤ 0

# Biological target: CaSla1-D3
# Test: as above
# Procedure, shortened: as §1
row,Binder,SPOT peptide array binding signal intensity
1,PELAPKREAPKPPAN,1

# Biological target: ScAbp1
# Test: as above
# Procedure, shortened: as §1
row,Binder,SPOT peptide array binding signal intensity
1,PELAPKREAPKPPAN,1

# Biological target: ScBbc1
# Test: as above
# Procedure, shortened: as §1
row,Binder,SPOT peptide array binding signal intensity
1,PELAPKREAPKPPAN,17

# Biological target: ScBem1-D1
# Test: as above
# Procedure, shortened: as §1
row,Binder,SPOT peptide array binding signal intensity
1,PELAPKREAPKPPAN,≤ 0

# Biological target: ScBzz1-D1
# Test: as above
# Procedure, shortened: as §1
row,Binder,SPOT peptide array binding signal intensity
1,PELAPKREAPKPPAN,91

# Biological target: ScBzz1-D2
# Test: as above
# Procedure, shortened: as §1
row,Binder,SPOT peptide array binding signal intensity
1,PELAPKREAPKPPAN,10

# Biological target: ScCyk3
# Test: as above
# Procedure, shortened: as §1
row,Binder,SPOT peptide array binding signal intensity
1,PELAPKREAPKPPAN,≤ 0

# Biological target: ScFus1
# Test: as above
# Procedure, shortened: as §1
row,Binder,SPOT peptide array binding signal intensity
1,PELAPKREAPKPPAN,≤ 0

# Biological target: ScHof1
# Test: as above
# Procedure, shortened: as §1
row,Binder,SPOT peptide array binding signal intensity
1,PELAPKREAPKPPAN,≤ 0

# Biological target: ScHse1
# Test: as above
# Procedure, shortened: as §1
row,Binder,SPOT peptide array binding signal intensity
1,PELAPKREAPKPPAN,≤ 0

# Biological target: ScLsb1
# Test: as above
# Procedure, shortened: as §1
row,Binder,SPOT peptide array binding signal intensity
1,PELAPKREAPKPPAN,≤ 0

# Biological target: ScLsb2
# Test: as above
# Procedure, shortened: as §1
row,Binder,SPOT peptide array binding signal intensity
1,PELAPKREAPKPPAN,0.5

# Biological target: ScLsb3
# Test: as above
# Procedure, shortened: as §1
row,Binder,SPOT peptide array binding signal intensity
1,PELAPKREAPKPPAN,≤ 0

# Biological target: ScLsb4
# Test: as above
# Procedure, shortened: as §1
row,Binder,SPOT peptide array binding signal intensity
1,PELAPKREAPKPPAN,≤ 0

# Biological target: ScMyo3
# Test: as above
# Procedure, shortened: as §1
row,Binder,SPOT peptide array binding signal intensity
1,PELAPKREAPKPPAN,1310

# Biological target: ScMyo5
# Test: as above
# Procedure, shortened: as §1
row,Binder,SPOT peptide array binding signal intensity
1,PELAPKREAPKPPAN,906

# Biological target: ScNbp2
# Test: as above
# Procedure, shortened: as §1
row,Binder,SPOT peptide array binding signal intensity
1,PELAPKREAPKPPAN,1560

# Biological target: ScPex13
# Test: as above
# Procedure, shortened: as §1
row,Binder,SPOT peptide array binding signal intensity
1,PELAPKREAPKPPAN,5

# Biological target: ScRvs167
# Test: as above
# Procedure, shortened: as §1
row,Binder,SPOT peptide array binding signal intensity
1,PELAPKREAPKPPAN,≤ 0

# Biological target: ScSho1
# Test: as above
# Procedure, shortened: as §1
row,Binder,SPOT peptide array binding signal intensity
1,PELAPKREAPKPPAN,≤ 0

# Biological target: ScSla1-D1-D2
# Test: as above
# Procedure, shortened: as §1
row,Binder,SPOT peptide array binding signal intensity
1,PELAPKREAPKPPAN,≤ 0

# Biological target: ScSla1-D3
# Test: as above
# Procedure, shortened: as §1
row,Binder,SPOT peptide array binding signal intensity
1,PELAPKREAPKPPAN,4.5

# Biological target: SpAbp1-D1
# Test: as above
# Procedure, shortened: as §1
row,Binder,SPOT peptide array binding signal intensity
1,PELAPKREAPKPPAN,5

# Biological target: SpBbc1
# Test: as above
# Procedure, shortened: as §1
row,Binder,SPOT peptide array binding signal intensity
1,PELAPKREAPKPPAN,≤ 0

# Biological target: SpBzz1-D1
# Test: as above
# Procedure, shortened: as §1
row,Binder,SPOT peptide array binding signal intensity
1,PELAPKREAPKPPAN,9

# Biological target: SpBzz1-D2
# Test: as above
# Procedure, shortened: as §1
row,Binder,SPOT peptide array binding signal intensity
1,PELAPKREAPKPPAN,0.5

# Biological target: SpCyk3
# Test: as above
# Procedure, shortened: as §1
row,Binder,SPOT peptide array binding signal intensity
1,PELAPKREAPKPPAN,1

# Biological target: SpHof1
# Test: as above
# Procedure, shortened: as §1
row,Binder,SPOT peptide array binding signal intensity
1,PELAPKREAPKPPAN,0.5

# Biological target: SpHof1-2
# Test: as above
# Procedure, shortened: as §1
row,Binder,SPOT peptide array binding signal intensity
1,PELAPKREAPKPPAN,1.5

# Biological target: SpHof1-3
# Test: as above
# Procedure, shortened: as §1
row,Binder,SPOT peptide array binding signal intensity
1,PELAPKREAPKPPAN,1

# Biological target: SpHse1
# Test: as above
# Procedure, shortened: as §1
row,Binder,SPOT peptide array binding signal intensity
1,PELAPKREAPKPPAN,7.5

# Biological target: SpLsb1
# Test: as above
# Procedure, shortened: as §1
row,Binder,SPOT peptide array binding signal intensity
1,PELAPKREAPKPPAN,≤ 0

# Biological target: SpLsb4
# Test: as above
# Procedure, shortened: as §1
row,Binder,SPOT peptide array binding signal intensity
1,PELAPKREAPKPPAN,≤ 0

# Biological target: SpMyo1
# Test: as above
# Procedure, shortened: as §1
row,Binder,SPOT peptide array binding signal intensity
1,PELAPKREAPKPPAN,1220

# Biological target: SpNbp2
# Test: as above
# Procedure, shortened: as §1
row,Binder,SPOT peptide array binding signal intensity
1,PELAPKREAPKPPAN,≤ 0

# Biological target: SpPex13
# Test: as above
# Procedure, shortened: as §1
row,Binder,SPOT peptide array binding signal intensity
1,PELAPKREAPKPPAN,≤ 0

# Biological target: SpRvs167
# Test: as above
# Procedure, shortened: as §1
row,Binder,SPOT peptide array binding signal intensity
1,PELAPKREAPKPPAN,≤ 0

# Biological target: SpSla1-D1-D2
# Test: as above
# Procedure, shortened: as §1
row,Binder,SPOT peptide array binding signal intensity
1,PELAPKREAPKPPAN,≤ 0

# Biological target: SpSla1-D3
# Test: as above
# Procedure, shortened: as §1
row,Binder,SPOT peptide array binding signal intensity
1,PELAPKREAPKPPAN,≤ 0
